In publication PMC7826789 (International Journal of Molecular Sciences, 2021):

Experiments:
Conditions in all cases: Compound Concentration (nM):1000
YSK1 = tested on: T1, YSK1
T1 construct: gene STK25

YSK4 = tested on: T2, YSK4
T2 construct: gene MAP3K19

ZAK = tested on: ZAK
ZAP70 = tested on: ZAP70
p38-alpha = tested on: T3, p38-alpha
T3 construct: gene MAPK14

p38-beta = tested on: T4, p38-beta
T4 construct: gene MAPK11

p38-delta = tested on: T5, p38-delta
T5 construct: gene MAPK13

p38-gamma = tested on: T6, p38-gamma
T6 construct: gene MAPK12
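Also: KINOMEscan scanMAX binding as percent activity remaining versus control; lower means stronger binding.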

SMILES | Percent Control (YSK1) [%] | Percent Control (YSK4) [%] | Percent Control (ZAK) [%] | Percent Control (ZAP70) [%] | Percent Control (p38-alpha) [%] | Percent Control (p38-beta) [%] | Percent Control (p38-delta) [%] | Percent Control (p38-gamma) [%]
COc1cc(C)c(N(C)C(=O)CN(C)C)cc1Nc1nc(Nc2cccc(F)c2C(N)=O)c2cc[nH]c2n1 [GSK2219385] | 100 | 51 | 90 | 81 | 97 | 100 | 100 | 56
C[C@@H](Oc1cc(-n2cnc3ccc(OC4CCN(C)CC4)cc32)sc1C(N)=O)c1ccccc1Cl [GSK579289A] | 74 | 32 | 69 | 93 | 100 | 76 | 100 | 81
Cl.O=S1CCN(Cc2ccc(-c3ccc4ncnc(Nc5ccc(OCc6ccccc6)c(F)c5)c4c3)o2)CC1 [GW576924A] | 81 | 100 | 100 | 100 | 100 | 100 | 100 | 99
CN(C)CCNC(=O)Nc1ccc(N(C)c2ccnc(Nc3ccc(CS(C)(=O)=O)cc3)n2)cc1.Cl [GW830900A] | 100 | 12 | 100 | 90 | 99 | 100 | 99 | 100
COC(=O)Nc1nc2ccc(Oc3ccc(NC(=O)Nc4cc(C(F)(F)F)ccc4F)cc3)cc2s1.Cl [GW693917A] | 100 | 12 | 6.8 | 82 | 18 | 10 | 96 | 46
Cl.O=C(Nc1ccc(Oc2ccc3[nH]c(NC(=O)c4ccco4)nc3c2)cc1)Nc1cc(C(F)(F)F)ccc1F [GW683134A] | 70 | 13 | 3.2 | 100 | 97 | 37 | 100 | 82
Cl.O=C(Nc1ccc(Oc2ccc3[nH]c(NC(=O)c4ccccc4)nc3c2)cc1)Nc1cc(C(F)(F)F)ccc1F [GW709042A] | 78 | 69 | 6.9 | 94 | 98 | 52 | 100 | 82
NS(=O)(=O)c1ccc(N/N=C2\C(=O)Nc3ccc(C(=O)NCCc4c[nH]cn4)cc32)cc1 [GW300660X] | 84 | 3.7 | 96 | 79 | 100 | 100 | 100 | 84
CC1=C(C(=O)Nc2ccc3[nH]ncc3c2)C(c2ccc(Cl)c(Cl)c2)CC(=O)N1 (stereo not shown) [GSK299115A] | 67 | 64 | 100 | 100 | 100 | 100 | 100 | 100
Nc1ncnc2occ(-c3ccc(NC(=O)Nc4cc(C(F)(F)F)ccc4F)cc3)c12 [GW770249X] | 70 | 0.1 | 46 | 86 | 85 | 57 | 4.8 | 18
Cl.c1ccc(Cc2nc3ccc(Nc4ncnc5ccccc45)cc3[nH]2)cc1 [GR269666A] | 87 | 100 | 100 | 90 | 100 | 100 | 100 | 100
